# Source: PubChem BioAssay (NCI)
# About 79,000 compounds went through this panel and 15% of them were active in at least one assay; those are over-represented in the sample as a whole. The source made the active and inactive calls. No stated cut-off is given here; in the data, active means growth inhibition above about 70%; inactive means the rest.
# Assay: NCI Yeast Anticancer Drug Screen. Data for the CLN2oe strain (AID 163);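 further: 0% = growth of vehicle-only control cultures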
# Conditions: S. cerevisiae CLN2oe strain, stronger effect = higher value
# Protocol: Growth inhibition of yeast strains with defined genetic alterations is measured as a screen for potential anti-cancer activity. Selected strains with alterations in DNA damage repair or cell cycle control were exposed to compounds and growth inhibition was measured relative to vehicle treated controls. The strain used in this assay is CLN2oe
Compound,growth inhibition (at 1.2 µM),growth inhibition (at 3.7 µM),growth inhibition (at 11.0 µM),growth inhibition (at 33.0 µM),growth inhibition (at 100.0 µM)
Cc1cc2c3ccccc3c3ccccc3c2nn1,-3% (inactive),-3% (inactive),1% (inactive),1% (inactive),0% (inactive)
N=C1N=Nc2nc(C3(c4nc5n(c4O)C(=N)N=N5)Cc4ccccc4C3=O)c(O)n21 (stereo not given),1% (inactive),8% (inactive),15% (inactive),9% (inactive),8% (inactive)
Cc1c(C)c(C)c(CSC(=N)N)c(C)c1C,-22% (inactive),-18% (inactive),-14% (inactive),59% (inactive),99% (active)
CCOC(=O)c1[nH]n(-c2ccccc2)c(=O)c1C=NC(=S)C(N)=S,-8% (inactive),-7% (inactive),2% (inactive),35% (inactive),97% (active)
NC(=O)c1c([N+](=O)[O-])cc(C(F)(F)F)cc1[N+](=O)[O-],2% (inactive),-1% (inactive),-4% (inactive),-5% (inactive),-4% (inactive)
O=C(O)c1cc2ccc(Cl)cc2c(O)c1C1=CCCCC1,17% (inactive),-2% (inactive),4% (inactive),40% (inactive),71% (active)
NC(=O)C(=O)NNc1ccccc1,-3% (inactive),4% (inactive),41% (inactive),67% (inactive),96% (active)
Oc1ccc2c(c1)C(O)CCCC2 (stereo not given),-4% (inactive),-6% (inactive),-3% (inactive),7% (inactive),42% (inactive)
